Laboratory results: PubChem BioAssay AID588333 (National Center for Advancing Translational Sciences (NCATS), 2011)
Active and inactive are the calls of the source.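 Rule for the calls: active = compounds that kill cultured T. brucei parasites with a half-maximal potency under 200 micromolar; inactive = compounds with no measurable potency.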

Experiment: Confirmatory Assay to Find Inhibitors of T. brucei phosphofructokinase: T. brucei in vitro Parasite Assay
Details: T. brucei brucei culture viability, Alamar Blue, 72 h
Text: Various species of the protozoan family Trypanosomatidae are responsible for a range of serious human diseases in tropical and subtropical areas of the world. […] Many of the disorders caused by trypanosomatids are fatal if left untreated, but most currently used drugs are inefficient and toxic. […] Oxidative metabolism involving the mitochondrial tricarboxylic acid cycle and oxidative phosphorylation are repressed in these parasites, and recent RNA interference (RNAi) experiments have shown that even partial depletion of certain individual glycolytic enzymes can lead to the death of cultured parasites. One such glycolytic enzyme, phosphofructokinase (PFK), catalyzes the formation of fructose-1,6-bisphosphate (F1,6BP) and ADP from fructose-6-phosphate (F6P) and ATP, and in many metabolic circumstances makes an important contribution to the control of flux through the glycolytic pathway. As a specific glycolytic target, PFK is particularly attractive as it catalyzes the first irreversible step in glycolysis, and structural and kinetic studies have shown very substantial and essential differences from corresponding host enzymes, allowing for the discovery of parasite-selective inhibitors. Selected active compounds were additionally tested in a well-validated in vitro parasite assay to determine the relative potencies of lead compounds against live T. brucei cultures. H Chemical Genomics Center [NCGC] NIH Molecular Libraries Probe Centers Network [MLPCN] MLPCN Grant: MH092153-01 Assay Submitter (PI): Malcom Walkinshaw, University of Edinburgh
Dilutions of T. brucei brucei were incubated in modified Iscove's cell culture medium (supplemented with 10% FBS, 0.05 mM bathocuproine sulfonate, 1.5 mM L-cysteine, 1 mM hypoxanthine, 0.2 mM 2-mercaptoethanol, 1 mM sodium pyruvate and 0.16 mM thymidine) with titrations of compound for 72 hours. The cell density is adapted so that after 72 hours of incubation, the cells are at the end of the logarithmic growth phase (~5x104 tryps/mL). General morphology and motility were recorded after incubation, and Alamar Blue dye was added as a fluorescent marker of viability (ex530/em590) and read on a fluorescent plate reader following 4 hrs of incubation at 37 degrees C. The results of this assay were used to prioritize medicinal chemistry efforts in conjunction with the human cell toxicity assay to give a measure of relative parasite/host toxicity ratio.

| SMILES | Potency | outcome |
| --- | --- | --- |
| O=C(Cc1ccc(Cl)c(Cl)c1)Nc1ccc(S(=O)(=O)Nc2ccon2)cc1 | 16.3 µM (active) |  |
| COc1ccc(CC(=O)Nc2ccc(S(=O)(=O)Nc3cc(C)on3)cc2)cc1OC |  | inactive |
| Cc1cc(NS(=O)(=O)c2ccc(NC(=O)Cc3ccc(Cl)c(Cl)c3)cc2)on1 | 157 µM (active) |  |
| O=C(Cc1ccc(Cl)c(Cl)c1)Nc1ccc(S(=O)(=O)Nc2cccc(C(=O)O)c2)cc1 | 105 µM (active) |  |
| Cc1cc(NS(=O)(=O)c2ccc(NC(=O)Cc3ccc(Cl)c(Cl)c3)cc2)no1 | 26.8 µM (active) |  |
| Cc1cc(NS(=O)(=O)c2ccc(NC(=O)Cc3ccc(Cl)c(F)c3)cc2)no1 | 38.9 µM (active) |  |
| O=C(Cc1ccc(Cl)c(Cl)c1)Nc1ccc(S(=O)(=O)Nc2ccc(C(=O)O)cc2)cc1 |  | inactive |
